# Screens deposited in PubChem BioAssay by National Center for Advancing Translational Sciences (NCATS).
# AMA1-RON2 inh: qHTS for Inhibitors of AMA1-RON; Towards Development of Antimalarial Drug Lead: Primary Screen; 360,000 tested, 0.2% active; AID 720542, 2013; Plasmodium falciparum AMA1 (3D7) - RON2 peptide interaction; AlphaScreen AMA1-biotinylated RON2 peptide binding; Potency, µM (highest dose often 58.2 µM), hits mostly inhibitors; further: nearly all actives have a fitted effect of over 45% in size
#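 AMA1 (3D7) with his tag at 25 nM final met compounds first, then biotinylated RON2 peptide at 25 nM; detection used donor plus acceptor beads, 10 µg/mL apiece, read by AlphaScreen after 30 min at room temperature.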
# Pf growth 96h: Primary qHTS for delayed death inhibitors of the malarial parasite plastid, 96 hour incubation | P. falciparum luciferase reporter growth, 96 h | Potency, µM (titrated, usually from 28.7 µM), most hits filed as inhibitors | 320,000 tested, 6.9% active | AID 504834, 2011
#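 Infected RBCs, 2% Hct / 0.05% parasitemia final; luciferase-reporter P. falciparum; cpd 96 h, 37 C, 5% CO2; luciferase detection reagent; luminescence.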
# SARS PLP yeast: qHTS of Yeast-based Assay for SARS-CoV PLP; 330,000 tested, 0.19% active; S. cerevisiae expressing SARS-CoV PLpro, growth rescue; Potency, µM (titrated, usually from 32.9 µM), actives largely listed as activators; calls by dose curve; further: nearly all actives have a fitted effect of over 55% in size
# HCV inhibitor: qHTS Assay for Inhibitors of Hepatitis C Virus (HCV); Huh7.5.1 HCVcc-Cre infection, luciferase reporter, 44 h; Potency, µM (doses to about 41.8 µM), actives largely listed as inhibitors; 340,000 tested, 3.4% active; AID 651820, 2012
#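 Compounds are dispensed onto cells plated 4 h earlier at 1,000 per well, with HCVcc-Cre virus (about 0.5 moi) added next. Following 44 h of culture, luminescent signal is measured for 15 sec after 15 min with substrate at room temperature.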
# Pf growth 48h: Primary qHTS for delayed death inhibitors of the malarial parasite plastid, 48 hour incubation | P. falciparum luciferase growth in erythrocytes, 48 h | Potency, µM (top dose mostly 28.7 µM), usual class: inhibitors | 310,000 tested, 5.9% active | AID 504832, 2011
#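 Parasite viability was followed by luminescence of a genomically integrated firefly luciferase. Cultures held 0.1% parasitemia at 2% hematocrit (final), incubated under 5% CO2 at 37 C.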
# NS1 function inh: qHTS Assay for Inhibitors of Influenza NS1 Protein Function; Potency, µM (series often up to 46.1 µM); 270,000 tested, 0.4% active; calls by dose curve; further: actives are rising curves; nearly all actives have a fitted effect of over 50% in size
#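 Recovery from NS1-induced slow growth read by OD600 in budding yeast switched to galactose assay medium (pH 6.0, -URA) at 1:100 dilution. Compound 23 nl per well; the matching strain lacking NS1 serves as control.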
# Hits are given with their value; - = inactive; ? = inconclusive; . = no result shown; [ ] = remark or other dose. An excerpt weighted towards active compounds, which were near 12% of everything screened. Unless noted, the call rests on the fitted dose curve; in most records, active means well fitted curve in the direction sought with a large enough effect; inconclusive means small, poorly fitted or top-dose-only effect, or another doubt; inactive means no such curve, though single readings can be large; an effect the other way counts as inactive or inconclusive.
SMILES,AMA1-RON2 inh,Pf growth 96h,SARS PLP yeast,HCV inhibitor,Pf growth 48h,NS1 function inh
Cc1cnc(CN(C)C(=O)c2ccc3oc(Cc4ccc(Cl)cc4)nc3c2)[nH]1,-,-,-,?,?,-
COc1ccc([C@]23Cc4cc(OC)c(OC)cc4C(O2)C2=C(CC(C)(C)CC2=O)O3)cc1,.,?,?,.,?,-
Cc1ccc(S(=O)(=O)NCCc2nnc3ccc(N4CCOCC4)nn23)cc1,-,.,.,.,.,.
Cc1ccc2[nH]c(=O)c3cc(C(=O)N(C)c4ccc(C)c(C)c4)sc3c2c1,-,8.28µM,-,-,?,-
C/C(=N\NC(=O)c1cc2c(s1)CCC(C)C2)c1ccncc1 (centres undefined),-,9.3µM,-,25µM,-,-
CC(C)c1nnc(NC(=O)CCC(=O)NCC2CCCO2)s1 (centres undefined),-,2.08µM,-,-,-,-
CC(C)(C)c1ccc(O)c(N=Cc2cc(Br)ccc2O)c1,-,-,-,-,10µM,-
COc1ccc(CNC(=O)c2ccc(N3CCC4(CC3)CC(c3ccc(Cl)cc3)=NO4)c([N+](=O)[O-])c2)cc1,-,.,.,0.89µM,.,.
O=C(c1ccc(Nc2cccc(C(F)(F)F)c2)nc1)N1CCCC1,-,16.5µM,-,-,?,-
Oc1c(C(Nc2nccs2)c2ccc(C(F)(F)F)cc2)ccc2cccnc12 (centres undefined),-,-,-,?,0.37µM,.
CCCCn1c(N)c(N(CC(C)C)C(=O)CCCSc2nncs2)c(=O)[nH]c1=O,-,-,-,-,-,.
CCc1ccc(NC(=O)COc2coc(CN3CCc4ccccc4C3)cc2=O)cc1,-,?,-,?,9.3µM,.
Cc1ccc(C2CC(c3ccc(Br)cc3)=NN2C(=O)CSC2=NN3CCCC(=O)N=C3S2)cc1 (centres undefined),-,-,-,?,12µM,-
CCCc1cc(=O)oc2cc(OCC(=O)NC3CCN(Cc4ccccc4)CC3)ccc12,-,?,-,?,?,-
CCC1(c2ccc(Cl)cc2)NC(=O)N(Cc2ccc(C(=O)OC)cc2)C1=O (centres undefined),-,?,-,10µM,?,.
CCN(CCn1cccn1)C(=O)c1cc(COc2cc(C)ccc2C)on1,-,?,-,.,-,-
CCCOc1ccc(Oc2nc(-c3ccncc3)nc3ccccc23)cc1,-,1µM,-,?,1.3µM,-
O=C(C[n+]1cc(Br)cc(Br)c1)c1ccccc1,-,0.17µM,-,-,-,-
CC(=O)Nc1ccc(C(=O)OCC(=O)c2cccc([N+](=O)[O-])c2)cc1,-,-,-,-,-,-
C[C@H]1C=C(C(=O)NCc2ccccc2)O[C@@H](OCc2ccc(CO)cc2)C1,-,?,-,?,-,-
O=C(CCc1nc(-c2ccc(F)cc2)no1)Nc1cccc(C(=O)NC2CC2)c1,-,.,-,14µM,.,.
COC(=O)c1c(NC(=O)CSc2nnc(C)c(=O)[nH]2)sc(C)c1C,-,-,-,-,-,.
O=C(COC(=O)c1cc([N+](=O)[O-])ccc1N1CCOCC1)c1ccccc1,-,-,-,?,-,.
CN(CC(=O)Nc1ncn[nH]1)S(=O)(=O)c1cc(Cl)ccc1Cl,-,-,-,-,10µM,-
CCOC(=O)c1ccc(NC(=O)NC2=NCCS2)cc1,-,.,.,.,.,.
SMILES,AMA1-RON2 inh,Pf growth 96h,SARS PLP yeast,HCV inhibitor,Pf growth 48h,NS1 function inh
CC(C)Oc1ccc(CNC(=O)CCC(=O)N2CC(C)Sc3ccccc32)cc1 (centres undefined),-,-,-,-,?,-
O=C(Nc1ccc2nc3n(c(=O)c2c1)CCCCC3)c1cc([N+](=O)[O-])ccc1F,-,?,-,?,-,-
Cc1cccn2c(=O)c3cc(C(=O)NCCc4ccccc4)c(=N)n(CC4CCCO4)c3nc12 (centres undefined),-,-,-,-,2.3µM,-
CC(C)(C)c1cc(NC(=O)Nc2ccc(Br)cc2Cl)no1,-,13µM,-,-,-,-
CNC[C@H](CC1CCCCC1)NC[C@H](CO)NCCc1cccc(C(F)(F)F)c1,-,1.9µM,-,?,?,-
COC(=O)C1(C)NC(c2ccc(F)cc2)C2C(=O)N(c3ccc(C)cc3)C(=O)C21 (centres undefined),-,2.3µM,-,-,-,-
CC1(C)NC(=O)N(CCOCCSc2ccccc2)C1=O,-,9.28µM,-,-,-,-
COc1ccc(C2=NOC(C(=O)Nc3cccc(O)c3)C2)cc1 (centres undefined),-,5.2µM,-,-,-,-
COc1ccc(CSc2nncn2N)cc1[N+](=O)[O-],-[2.32 µM],7.4µM,-,-,-,-
CC(C)CC(=O)NC(=S)Nc1cc(C(F)(F)F)ccc1N1CCOCC1,-,-,-,-,?,-
C[C@@]12CCC=C[C@H]1[C@H](c1ccc3ccccc3c1Br)N(Cc1ccccc1)C2=O,-,10µM,-,?,9.3µM,-
Cc1ccc(C(C)NC(=O)C23CC4CC(CC(C4)C2)C3)cc1 (centres undefined),-,0.59µM,-,-,-[1.15 µM],-
COc1ccc(CC(NC(C)=O)C(=O)NC2CCN(S(=O)(=O)c3ccccc3)CC2)cc1OC (centres undefined),-,5.2µM,-,-,-,-
NC(=O)c1ccccc1NC(=O)c1ccccc1Cl,-,?,-,-,-,-
CC1CCCCC1NC(=O)CN(C)S(=O)(=O)c1ccc2c(c1)CCC(=O)N2 (centres undefined),-,?,-,-,-,-
Cc1cccc(OCCSc2nncn2C)c1,-,-,-,-,-,.
Cc1ccc(C(CNC(=O)C(=O)Nc2ccc3c(c2)OCCO3)N2CCN(C)CC2)cc1 (centres undefined),-,-,.,-,7.4µM,.
O=C(NC(=S)Nc1ccc(S(=O)(=O)Nc2nccs2)cc1)c1cccnc1,-,-,-,-,-,-
COc1ccc(C2=NOC(C(=O)Nc3cc(Br)ccc3O)C2)cc1OC (centres undefined),-,-,-,-,15µM,-
NC(=O)C1=C[C@H](c2ccccc2)C[C@H](OCc2ccc(CO)cc2)O1,-,-,-,-,-,-
CCOc1ccc(OCC)c(NC(=O)CN(c2ccc(OC)cc2)S(=O)(=O)c2c(C)noc2C)c1,-,?,-,?,13µM,?
CN(c1cccc(NC(=O)c2ccc(N(C)S(=O)(=O)c3ccccc3)cc2)c1)S(C)(=O)=O,-,-,-,8.91µM,?,-
CN(C)CC1CCCCC1OC(=O)c1ccc(S(=O)(=O)N(C)c2ccccc2)cc1 (centres undefined),-,-,-,-,-,-
O=C(c1ccco1)N1CCN(c2ccc(N3CCCCC3)nn2)CC1,-,?,-,-,-,.
